Measured values as given in ChEMBL document CHEMBL3988442, “University of Dundee, Small-Polar-MMV Screening Library” (2021).
Out of some 48,000 compounds screened, about 13,000 (27%) showed an effect of 50% or more. Some of the results follow.

System: Wolbachia pipientis
Experiment: Anti-Wolbachia Cell-Based Screen
Type: functional
Parameters: scale not given: in the data most compounds retested in dose-response had high values
Settings: 5 µM

SMILES | Percent Effect
CC(C)Cc1nc(CN(C)CCOc2ccccc2F)no1 | 2.804%
CC(C)OCCS(=O)(=O)NC1CCN(C2CCCC2)C1 (configuration not stated) | -4.658%
Fc1cccc(CN2CCC(c3n[nH]c4ncccc34)CC2)c1F | -6.364%
CN1CCC(c2cc(CCO)ncn2)C1 (configuration not stated) | 105.5%
Cc1nc(C)n(CC2CCCN2Cc2cn(-c3ccccc3)nn2)n1 (configuration not stated) | -1.626%
CC1(C)CN(C(=O)c2ncc(F)cc2F)CCC1(O)CN1CCOCC1 (configuration not stated) | -6.83%
CN(Cc1n[nH]c2c1CCC2)C(=O)c1cccc(CCC(C)(C)O)c1 | 10.18%
Cc1nn(C)c(C)c1C(=O)N1CCN(c2ccncc2Cl)CC1 | 86.38%
Cc1cccc(CN2CCCC(O)(CNCc3ncccc3C)C2=O)c1 (configuration not stated) | 4.315%
CC(=O)Nn1ccc2c(nnc3c(-c4ccccc4)cnn32)c1=O | 95.62%
CCNc1cc2c(nn1)CCN(C(=O)C1Cc3ccccc3S1)C2 (configuration not stated) | -4.507%
CCC[C@@H]1CN(Cc2cc(OC)c3c(c2)OCO3)C[C@H]1C(=O)O | 0.814%
O=c1[nH][nH]cc1-c1ccnc(NCCc2cccc(O)c2)n1 | 135%
CC(C)N(CCS(C)(=O)=O)Cc1csc(-c2ccccc2F)n1 | -5.187%
CC(C)Cn1cnc(S(=O)(=O)Nc2cccnc2-n2cccn2)c1 | -21.79%
O=C(O)C(F)(F)F.O=C(O)C(F)(F)F.c1cncc(C2COC3(CCN(Cc4cccs4)CC3)C2)c1 (configuration not stated) | 94.58%
CNS(=O)(=O)CCCN1CCCN(Cc2ccccc2)CC1C (configuration not stated) | -3.956%
COc1ccc(S(=O)(=O)C(F)(F)F)cc1NC(=O)CSC | 25.38%
CCn1cc(CNCc2ccc(C(=O)OC)cc2)c(C)n1 | 153.8%
O=C(c1cc(COc2ccc3c(c2)OCO3)[nH]n1)N1CCOCC1 | 16.23%
COc1cc(C(=O)N(C)Cc2cc(C(=O)O)c(C)o2)cc(OC)c1OC | -0.7675%
Cc1nc(NC2CCCC2)cc(C2CCN2C(=O)c2cccnc2)n1 (configuration not stated) | -5.726%
Cn1nc(CN2CCOCC2)c2c1CN(C(=O)c1ccc[nH]1)C2 | -8.763%
N#CCCN(CCC#N)C(=O)c1cccc(N2CCNC2=O)c1 | -11.85%
Cc1noc(C)c1-c1n[nH]c2c1CN(S(=O)(=O)c1cccs1)CC2 | 16.83%
CCc1nc(C)cc(NC(C)C(=O)Nc2cc(F)ccc2C)n1 (configuration not stated) | 4.426%

SMILES | Percent Effect
O[C@@H]1C[C@H]2CN(Cc3ccsc3)[C@@H](Cc3ccccc3)CN2C1 | 108.5%
CCn1cc(NC(=O)Nc2ccc3c(c2)OCCO3)cn1 | 131.1%
CC(C)CNC(=O)c1cc(Br)c2c(c1)OCCO2 | -6.005%
Cc1nc2ccc(CN3CC4(CCOC4)CCC3=O)cc2[nH]1 (configuration not stated) | 9.533%
Cc1ccc(CN2CCc3ncnc(-c4ccc(F)cc4)c3CC2)o1.O=C(O)C(F)(F)F | -0.3748%
CCn1cc(NC(=O)NCC(O)COc2cccc(F)c2)cn1 (configuration not stated) | -10.6%
CCn1ncc2c1C(COC)N(C(=O)c1ccsc1)CC2.O=C(O)C(F)(F)F (configuration not stated) | 90.11%
Cl.Cl.O=C(CN1CCN(CC(O)C2CC2)CC1)NCc1ccccc1Cl (configuration not stated) | 116.4%
CCn1ccnc1C1CCN(Cc2cccc(Cl)c2)CC1 | 9.663%
Cc1ccc(-c2nc(CN3CCn4c(C)nnc4C3)cs2)o1 | 51.15%
Cc1nc(CSc2ccc(C(F)(F)F)cn2)no1 | -11.09%
CC(C)c1nccn1C(C)C(=O)NC1Cc2ccccc2C1 (configuration not stated) | 10.2%
CCn1ccnc1CN(C)Cc1nc(CCC(C)C)no1 | -3.993%
COc1ccc(CN2CCCC(N3CCCC3)C2)cc1Cn1cncn1 (configuration not stated) | 15.57%
CN(C)CC1(O)CCCN(C(=O)c2ccccc2-n2cncn2)C1 (configuration not stated) | -6.613%
O=C(NCc1cccnc1)c1nc2c(s1)CCCN2c1ncccn1 | -3.859%
Cc1ccc(N2CCc3ncc(CNc4ccccn4)n3CC2)nn1 | 114.5%
O=S(=O)(Cc1ccccc1CN1CC[C@H](CO)[C@H](O)C1)c1ccccc1 | -17.78%
O=C(Nc1cn[nH]c1)c1ccc(O)nc1 | -8.814%
O=C(C1CC1)N1CC2(CCNCC2)c2cc(F)ccc21.O=C(O)C(F)(F)F | -3.609%
CC(C)(C)OC(=O)NC(C)(C)c1noc(CSc2ccccn2)n1 | 18.32%
COCCN(Cc1sccc1C)c1nc(C)nc2sccc12 | -3.328%
COc1ccc(CN(CC2CCCO2)C(=O)CN2CCOC2=O)cc1 (configuration not stated) | 10.27%
Cn1cccc1C(=O)N1CCC2(CCN2c2ncccn2)C1.O=C(O)C(F)(F)F (configuration not stated) | 93.48%
Cc1nc[nH]c1CN1CCCn2nc(CN3CCC(F)(F)CC3)cc2C1 | 5.091%
CS(=O)(=O)N1CCC(Oc2ccc(C(=O)NC3CCCC3)cc2Cl)CC1 | -48.27%
